# Measurements taken from the supplement of paper PMC8975748.
# Structures can show the parent of a compound that is named as a salt. ± gives the standard deviation of the averaged measurements.
# Experiments:
# [1] = system: Saccharomyces cerevisiae BY4741 SeMeCo community; test: mean cell size (pixel area) (pixels); higher = larger cells; details: 10 µM; 24 h; SM minimal medium
# Summary of the method: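 Mean cell pixel area per well was measured in a four-plasmid fluorescent community of Saccharomyces cerevisiae BY4741, where every plasmid complements one auxotrophy and carries a fluorescent marker. Cells from an overnight preculture at OD600 = 1.0 were diluted to OD600 = 0.3 and dispensed at 70 µl into 384-well plates acoustically predosed with drug to a final 10 µM in SM medium. Incubation lasted 24 h, followed by paraformaldehyde fixation, automated confocal imaging and analysis in Harmony. Reported figures are averaged over 3 replicates. Same SeMeCo high-content imaging drug screen: Selleck FDA-approved drugs at 10 µM, 24 h in SM medium, 384-well plates, 3 replicates.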
# [2] = system: Saccharomyces cerevisiae BY4741 SeMeCo community; test: z-score of subpopulation abundance vs DMSO median, subpopulation auxotrophic for M; higher = larger share of this subpopulation than in DMSO controls; details: 10 µM; 24 h; SM minimal medium; subpopulation (auxotrophy): M
# Summary of the method: (§1)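 Cells of a Saccharomyces cerevisiae BY4741 community, carrying four plasmids that each restored one auxotrophy and encoded a distinct fluorescent protein, were pre-grown overnight to OD600 1.0 and diluted to 0.3. A 70 µl volume was added to 384-well plates acoustically predosed with library drugs (10 µM final) and grown 24 h in minimal SM medium. After paraformaldehyde fixation, automated confocal microscopy was used, with single-auxotroph fluorescent strains for thresholds and autofluorescence correction. The abundance of each subpopulation was scored as a z-score against the vehicle-well median.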
# [3] = system: Saccharomyces cerevisiae BY4741 SeMeCo community; test: z-score of subpopulation abundance vs DMSO median, subpopulation auxotrophic for L; higher = larger share of this subpopulation than in DMSO controls; details: 10 µM; 24 h; SM minimal medium; subpopulation (auxotrophy): L
# Summary of the method: as §1
# [4] = system: Saccharomyces cerevisiae BY4741 SeMeCo community; test: z-score of subpopulation abundance vs DMSO median, subpopulation auxotrophic for U; higher = larger share of this subpopulation than in DMSO controls; details: 10 µM; 24 h; SM minimal medium; subpopulation (auxotrophy): U
# Summary of the method: as §1
# [5] = system: Saccharomyces cerevisiae BY4741 SeMeCo community; test: z-score of subpopulation abundance vs DMSO median, subpopulation auxotrophic for H; higher = larger share of this subpopulation than in DMSO controls; details: 10 µM; 24 h; SM minimal medium; subpopulation (auxotrophy): H
# Summary of the method: as §1
# [6] = system: Saccharomyces cerevisiae BY4741 SeMeCo community; test: z-score of subpopulation abundance vs DMSO median, subpopulation auxotrophic for LU; higher = larger share of this subpopulation than in DMSO controls; details: 10 µM; 24 h; SM minimal medium; subpopulation (auxotrophy): LU
# Summary of the method: as §1
# [7] = system: Saccharomyces cerevisiae BY4741 SeMeCo community; test: z-score of subpopulation abundance vs DMSO median, subpopulation auxotrophic for LM; higher = larger share of this subpopulation than in DMSO controls; details: 10 µM; 24 h; SM minimal medium; subpopulation (auxotrophy): LM
# Summary of the method: as §1
# [8] = system: Saccharomyces cerevisiae BY4741 SeMeCo community; test: z-score of subpopulation abundance vs DMSO median, subpopulation auxotrophic for HM; higher = larger share of this subpopulation than in DMSO controls; details: 10 µM; 24 h; SM minimal medium; subpopulation (auxotrophy): HM
# Summary of the method: as §1
# [9] = system: Saccharomyces cerevisiae BY4741 SeMeCo community; test: z-score of subpopulation abundance vs DMSO median, subpopulation auxotrophic for HU; higher = larger share of this subpopulation than in DMSO controls; details: 10 µM; 24 h; SM minimal medium; subpopulation (auxotrophy): HU
# Summary of the method: as §1
# [10] = system: Saccharomyces cerevisiae BY4741 SeMeCo community; test: z-score of subpopulation abundance vs DMSO median, subpopulation auxotrophic for UM; higher = larger share of this subpopulation than in DMSO controls; details: 10 µM; 24 h; SM minimal medium; subpopulation (auxotrophy): UM
# Summary of the method: as §1
# [11] = system: Saccharomyces cerevisiae BY4741 SeMeCo community; test: z-score of subpopulation abundance vs DMSO median, subpopulation auxotrophic for HL; higher = larger share of this subpopulation than in DMSO controls; details: 10 µM; 24 h; SM minimal medium; subpopulation (auxotrophy): HL
# Summary of the method: as §1
# [12] = system: Saccharomyces cerevisiae BY4741 SeMeCo community; test: z-score of subpopulation abundance vs DMSO median, subpopulation auxotrophic for HLU; higher = larger share of this subpopulation than in DMSO controls; details: 10 µM; 24 h; SM minimal medium; subpopulation (auxotrophy): HLU
# Summary of the method: as §1
# [13] = system: Saccharomyces cerevisiae BY4741 SeMeCo community; test: z-score of subpopulation abundance vs DMSO median, subpopulation auxotrophic for HLM; higher = larger share of this subpopulation than in DMSO controls; details: 10 µM; 24 h; SM minimal medium; subpopulation (auxotrophy): HLM
# Summary of the method: as §1
# [14] = system: Saccharomyces cerevisiae BY4741 SeMeCo community; test: z-score of subpopulation abundance vs DMSO median, subpopulation auxotrophic for HUM; higher = larger share of this subpopulation than in DMSO controls; details: 10 µM; 24 h; SM minimal medium; subpopulation (auxotrophy): HUM
# Summary of the method: as §1
# [15] = system: Saccharomyces cerevisiae BY4741 SeMeCo community; test: z-score of subpopulation abundance vs DMSO median, subpopulation auxotrophic for HLUM; higher = larger share of this subpopulation than in DMSO controls; details: 10 µM; 24 h; SM minimal medium; subpopulation (auxotrophy): HLUM
# Summary of the method: as §1
# [16] = system: Saccharomyces cerevisiae BY4741 SeMeCo community; test: z-score of subpopulation abundance vs DMSO median, subpopulation auxotrophic for LUM; higher = larger share of this subpopulation than in DMSO controls; details: 10 µM; 24 h; SM minimal medium; subpopulation (auxotrophy): LUM
# Summary of the method: as §1
# [17] = system: Saccharomyces cerevisiae BY4741 SeMeCo community; test: z-score of prototroph abundance vs DMSO median; higher = larger share of this subpopulation than in DMSO controls; details: 10 µM; 24 h; SM minimal medium; subpopulation (auxotrophy): Prototroph
# Summary of the method: as §1
SMILES,mean cell size [1],z-score of subpopulation abundance [2],z-score of subpopulation abundance [3],z-score of subpopulation abundance [4],z-score of subpopulation abundance [5],z-score of subpopulation abundance [6],z-score of subpopulation abundance [7],z-score of subpopulation abundance [8],z-score of subpopulation abundance [9],z-score of subpopulation abundance [10],z-score of subpopulation abundance [11],z-score of subpopulation abundance [12],z-score of subpopulation abundance [13],z-score of subpopulation abundance [14],z-score of subpopulation abundance [15],z-score of subpopulation abundance [16],z-score of prototroph abundance [17]
O=C(CCCN1CCN(c2ccccn2)CC1)c1ccc(F)cc1 [Azaperone],12.29 ± 0.072,0,0.29,0.07,-0.28,0.24,0.61,-0.63,0.16,0.85,-0.42,-0.03,-0.5,1.31,0.31,,
CNCC[C@H](Oc1cccc2ccccc12)c1cccs1 [Duloxetine HCl],12.5 ± 0.21,0.4,-0.57,,,-0.43,-0.49,0,-1.13,0.1,-1.07,-0.74,-0.84,-0.47,0.03,-0.53,
CN1C2CCCC1CC(NC(=O)c1nn(C)c3ccccc13)C2 (stereo not given) [Granisetron],12.3 ± 0.14,1.71,-0.54,,-1.03,-0.92,-0.49,0.6,-0.71,0.55,-1.17,-0.07,-0.1,0.05,-0.81,-0.48,-0.04
C[N+]1(C)[C@@H]2C[C@@H](OC(=O)C(O)(c3cccs3)c3cccs3)C[C@H]1[C@@H]1O[C@@H]12 [Tiotropium Bromide hydrate],12.5 ± 0.25,0.04,-0.76,,-0.8,-0.81,-0.42,-0.06,-0.66,0.07,-0.52,-0.81,-0.78,-0.43,-0.81,,0.56
C[C@]12CC[C@@H]3c4ccc(OC(=O)c5ccccc5)cc4CC[C@H]3[C@@H]1CC[C@@H]2O [Estradiol Benzoate],12.4 ± 0.25,0.35,0.05,,-0.36,-0.68,0.31,0.05,-0.12,0.15,,-0.51,-0.6,0.38,-0.15,0.37,-0.27
CN1C[C@@H]2C[C@H]1CN2c1cc2c(cc1F)c(=O)c(C(=O)O)cn2C1CC1 [Danofloxacin Mesylate],12.1 ± 0.25,0.03,-0.69,,0.54,-0.89,-0.68,-0.46,-0.09,0,,0.21,-0.5,-0.05,-0.14,,
Cc1onc(-c2ccccc2Cl)c1C(=O)N[C@@H]1C(=O)N2[C@@H]1SC(C)(C)[C@@H]2C(=O)O [Cloxacillin Sodium],12.44 ± 0.058,0.44,0.15,,-0.29,0.4,0.63,-0.01,0.86,1.46,-0.33,0.44,0.97,2.07,1.38,1.65,-1.62
CCNC(=O)[C@@H]1CCCN1C(=O)[C@H](CCCNC(=N)N)NC(=O)[C@H](CC(C)C)NC(=O)[C@@H](CC(C)C)NC(=O)[C@H](Cc1ccc(O)cc1)NC(=O)[C@H](CO)NC(=O)[C@H](Cc1c[nH]c2ccccc12)NC(=O)[C@H](Cc1c[nH]cn1)NC(=O)[C@@H]1CCC(=O)N1 [Leuprolide Acetate],12.5 ± 0.15,0.38,0.44,,0.67,-0.03,0.63,0.95,1.03,0.23,0.14,0.54,0.28,0.45,0.75,0.35,-0.62
